Measured values published in ChEMBL document CHEMBL1961873, “Compounds: GSK PKIS; Assays: Nanosyn kinase panel” (2012).

Key:
[1] = target: Ribosomal protein S6 kinase alpha-6 (Homo sapiens) (UniProt Q9UK32); settings: at 1 µM;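 also: each value is a mean inhibition of RSK4 from a GSK PKIS panel screen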
[2] = target: T1, Serine/threonine-protein kinase Sgk1 (Homo sapiens) (UniProt O00141); settings: at 0.1 µM
T1 sequence (whole entry): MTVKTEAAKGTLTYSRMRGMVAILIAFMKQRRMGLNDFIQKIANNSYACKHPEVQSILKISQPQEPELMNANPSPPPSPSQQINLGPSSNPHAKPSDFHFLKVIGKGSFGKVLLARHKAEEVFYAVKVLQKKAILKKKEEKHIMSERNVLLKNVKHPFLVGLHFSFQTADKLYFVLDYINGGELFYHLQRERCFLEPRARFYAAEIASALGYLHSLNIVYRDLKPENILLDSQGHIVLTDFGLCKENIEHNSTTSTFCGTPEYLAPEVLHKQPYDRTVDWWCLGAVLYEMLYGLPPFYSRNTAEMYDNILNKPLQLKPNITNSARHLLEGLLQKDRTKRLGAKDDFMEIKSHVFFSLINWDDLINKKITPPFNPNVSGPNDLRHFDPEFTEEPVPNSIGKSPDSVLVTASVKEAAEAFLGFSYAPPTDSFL

[3] = target: T1, Serine/threonine-protein kinase Sgk1 (Homo sapiens); settings: at 1 µM
[4] = target: T2, Serine/threonine-protein kinase Sgk2 (Homo sapiens) (UniProt Q9HBY8); settings: at 0.1 µM
T2 sequence (whole entry): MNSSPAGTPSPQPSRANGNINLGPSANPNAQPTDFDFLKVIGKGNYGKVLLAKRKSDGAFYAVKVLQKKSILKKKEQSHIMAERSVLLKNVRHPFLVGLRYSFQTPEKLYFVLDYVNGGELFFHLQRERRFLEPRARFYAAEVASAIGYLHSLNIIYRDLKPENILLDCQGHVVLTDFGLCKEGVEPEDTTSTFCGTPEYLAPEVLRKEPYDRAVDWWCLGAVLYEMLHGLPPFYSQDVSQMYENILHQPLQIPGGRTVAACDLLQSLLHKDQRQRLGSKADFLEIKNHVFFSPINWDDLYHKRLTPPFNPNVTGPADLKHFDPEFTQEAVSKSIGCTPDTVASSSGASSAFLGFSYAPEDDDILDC

[5] = target: T2, Serine/threonine-protein kinase Sgk2 (Homo sapiens); settings: at 1 µM
[6] = target: T3, Serine/threonine-protein kinase Sgk3 (Homo sapiens) (UniProt Q96BR1); settings: at 0.1 µM
T3 sequence (whole entry): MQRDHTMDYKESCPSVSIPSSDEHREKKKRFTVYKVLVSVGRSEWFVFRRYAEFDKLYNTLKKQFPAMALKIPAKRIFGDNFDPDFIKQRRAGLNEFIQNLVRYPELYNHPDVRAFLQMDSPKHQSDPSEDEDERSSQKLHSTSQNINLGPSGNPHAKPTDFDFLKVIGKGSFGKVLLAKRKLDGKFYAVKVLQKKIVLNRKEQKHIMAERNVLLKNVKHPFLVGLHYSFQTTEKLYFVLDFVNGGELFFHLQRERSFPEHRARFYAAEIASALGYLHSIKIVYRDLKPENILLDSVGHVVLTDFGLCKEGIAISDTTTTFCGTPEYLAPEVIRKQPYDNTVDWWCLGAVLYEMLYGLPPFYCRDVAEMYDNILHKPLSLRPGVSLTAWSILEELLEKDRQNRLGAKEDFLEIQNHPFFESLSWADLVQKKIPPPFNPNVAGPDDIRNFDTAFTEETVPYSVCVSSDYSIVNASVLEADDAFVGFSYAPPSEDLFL

[7] = target: T3, Serine/threonine-protein kinase Sgk3 (Homo sapiens); settings: at 1 µM
[8] = target: 5'-AMP-activated protein kinase catalytic subunit alpha-1 (Homo sapiens) (UniProt Q13131); settings: at 0.1 µM
5'-AMP-activated protein kinase catalytic subunit alpha-1 (Homo sapiens), sequence (Q13131 whole entry, looked up): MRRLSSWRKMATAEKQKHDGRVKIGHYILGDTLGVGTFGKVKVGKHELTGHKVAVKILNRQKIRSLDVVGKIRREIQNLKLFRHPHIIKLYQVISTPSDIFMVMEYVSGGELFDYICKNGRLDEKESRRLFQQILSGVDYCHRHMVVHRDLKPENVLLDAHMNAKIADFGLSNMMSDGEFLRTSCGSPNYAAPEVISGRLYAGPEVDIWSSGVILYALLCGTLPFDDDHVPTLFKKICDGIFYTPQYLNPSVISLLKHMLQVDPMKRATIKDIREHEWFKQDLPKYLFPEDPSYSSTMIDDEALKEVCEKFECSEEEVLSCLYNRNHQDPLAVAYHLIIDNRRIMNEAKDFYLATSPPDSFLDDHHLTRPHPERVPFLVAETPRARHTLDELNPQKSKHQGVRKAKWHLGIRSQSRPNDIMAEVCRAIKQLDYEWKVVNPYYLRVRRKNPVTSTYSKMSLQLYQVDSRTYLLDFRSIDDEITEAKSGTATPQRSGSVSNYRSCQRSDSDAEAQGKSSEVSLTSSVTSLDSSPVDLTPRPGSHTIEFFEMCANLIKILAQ

[9] = target: 5'-AMP-activated protein kinase catalytic subunit alpha-1 (Homo sapiens) (UniProt Q13131); settings: at 1 µM
[10] = target: 5'-AMP-activated protein kinase catalytic subunit alpha-2 (Homo sapiens) (UniProt P54646); settings: at 0.1 µM
5'-AMP-activated protein kinase catalytic subunit alpha-2 (Homo sapiens), sequence (P54646 whole entry, looked up): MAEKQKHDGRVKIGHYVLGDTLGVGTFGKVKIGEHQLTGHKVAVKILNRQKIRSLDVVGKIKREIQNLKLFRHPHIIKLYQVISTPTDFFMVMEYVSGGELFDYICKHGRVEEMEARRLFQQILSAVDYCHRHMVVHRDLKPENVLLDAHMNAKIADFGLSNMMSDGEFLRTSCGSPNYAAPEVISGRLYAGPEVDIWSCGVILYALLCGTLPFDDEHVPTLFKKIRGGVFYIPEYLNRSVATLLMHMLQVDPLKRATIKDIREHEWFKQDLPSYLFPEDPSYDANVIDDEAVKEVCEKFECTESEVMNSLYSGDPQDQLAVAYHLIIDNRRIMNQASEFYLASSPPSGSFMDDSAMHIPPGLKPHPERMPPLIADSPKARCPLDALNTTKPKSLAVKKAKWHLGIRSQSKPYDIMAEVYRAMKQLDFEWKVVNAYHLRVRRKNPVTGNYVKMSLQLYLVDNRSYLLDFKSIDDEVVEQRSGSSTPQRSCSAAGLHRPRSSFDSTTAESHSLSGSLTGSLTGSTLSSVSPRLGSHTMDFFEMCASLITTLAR

[11] = target: 5'-AMP-activated protein kinase catalytic subunit alpha-2 (Homo sapiens) (UniProt P54646); settings: at 1 µM
[12] = target: T4, NUAK family SNF1-like kinase 1 (Homo sapiens) (UniProt O60285); settings: at 0.1 µM
T4 sequence (whole entry): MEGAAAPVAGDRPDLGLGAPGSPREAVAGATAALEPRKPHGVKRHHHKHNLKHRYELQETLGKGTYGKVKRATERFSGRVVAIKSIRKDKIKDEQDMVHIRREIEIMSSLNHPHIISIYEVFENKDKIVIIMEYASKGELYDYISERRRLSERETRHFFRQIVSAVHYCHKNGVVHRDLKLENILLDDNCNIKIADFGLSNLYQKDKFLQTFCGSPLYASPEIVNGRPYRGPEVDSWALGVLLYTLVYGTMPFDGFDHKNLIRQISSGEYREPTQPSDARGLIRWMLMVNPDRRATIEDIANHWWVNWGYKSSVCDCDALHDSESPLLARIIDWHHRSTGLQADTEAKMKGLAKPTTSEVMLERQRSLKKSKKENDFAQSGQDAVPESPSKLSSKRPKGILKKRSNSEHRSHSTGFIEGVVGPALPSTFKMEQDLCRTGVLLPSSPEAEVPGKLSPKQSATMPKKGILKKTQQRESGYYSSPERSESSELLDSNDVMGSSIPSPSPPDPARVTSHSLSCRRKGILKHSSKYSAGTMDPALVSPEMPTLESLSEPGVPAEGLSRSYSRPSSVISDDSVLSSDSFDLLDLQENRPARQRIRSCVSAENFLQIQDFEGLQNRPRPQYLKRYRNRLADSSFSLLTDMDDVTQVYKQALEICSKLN

[13] = target: T4, NUAK family SNF1-like kinase 1 (Homo sapiens); settings: at 1 µM
[14] = target: T5, Serine/threonine-protein kinase BRSK1 (Homo sapiens) (UniProt Q8TDC3); settings: at 0.1 µM
T5 sequence (whole entry): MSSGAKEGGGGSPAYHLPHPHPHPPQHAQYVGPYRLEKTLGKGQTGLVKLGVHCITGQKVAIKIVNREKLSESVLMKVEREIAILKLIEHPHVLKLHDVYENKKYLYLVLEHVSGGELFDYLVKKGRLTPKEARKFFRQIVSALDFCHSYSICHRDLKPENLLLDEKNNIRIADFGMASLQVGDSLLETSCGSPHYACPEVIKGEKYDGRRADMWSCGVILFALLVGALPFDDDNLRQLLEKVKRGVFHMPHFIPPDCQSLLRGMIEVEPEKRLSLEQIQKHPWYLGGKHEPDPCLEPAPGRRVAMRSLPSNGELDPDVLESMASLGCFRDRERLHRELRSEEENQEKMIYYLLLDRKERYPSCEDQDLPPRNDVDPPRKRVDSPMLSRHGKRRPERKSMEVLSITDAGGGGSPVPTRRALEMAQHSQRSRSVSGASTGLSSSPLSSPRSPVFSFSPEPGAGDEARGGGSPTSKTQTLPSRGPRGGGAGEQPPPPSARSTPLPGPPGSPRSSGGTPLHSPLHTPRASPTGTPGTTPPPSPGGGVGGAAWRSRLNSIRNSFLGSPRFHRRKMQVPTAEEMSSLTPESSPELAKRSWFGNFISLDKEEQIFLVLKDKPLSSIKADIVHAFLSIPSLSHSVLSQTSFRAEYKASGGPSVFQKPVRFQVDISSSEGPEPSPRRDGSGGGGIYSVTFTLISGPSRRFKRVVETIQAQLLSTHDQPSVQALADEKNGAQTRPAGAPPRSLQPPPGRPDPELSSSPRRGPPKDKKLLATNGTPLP

[15] = target: T5, Serine/threonine-protein kinase BRSK1 (Homo sapiens); settings: at 1 µM
[16] = target: T6, Serine/threonine-protein kinase BRSK2 (Homo sapiens) (UniProt Q8IWQ3); settings: at 0.1 µM
T6 sequence (whole entry): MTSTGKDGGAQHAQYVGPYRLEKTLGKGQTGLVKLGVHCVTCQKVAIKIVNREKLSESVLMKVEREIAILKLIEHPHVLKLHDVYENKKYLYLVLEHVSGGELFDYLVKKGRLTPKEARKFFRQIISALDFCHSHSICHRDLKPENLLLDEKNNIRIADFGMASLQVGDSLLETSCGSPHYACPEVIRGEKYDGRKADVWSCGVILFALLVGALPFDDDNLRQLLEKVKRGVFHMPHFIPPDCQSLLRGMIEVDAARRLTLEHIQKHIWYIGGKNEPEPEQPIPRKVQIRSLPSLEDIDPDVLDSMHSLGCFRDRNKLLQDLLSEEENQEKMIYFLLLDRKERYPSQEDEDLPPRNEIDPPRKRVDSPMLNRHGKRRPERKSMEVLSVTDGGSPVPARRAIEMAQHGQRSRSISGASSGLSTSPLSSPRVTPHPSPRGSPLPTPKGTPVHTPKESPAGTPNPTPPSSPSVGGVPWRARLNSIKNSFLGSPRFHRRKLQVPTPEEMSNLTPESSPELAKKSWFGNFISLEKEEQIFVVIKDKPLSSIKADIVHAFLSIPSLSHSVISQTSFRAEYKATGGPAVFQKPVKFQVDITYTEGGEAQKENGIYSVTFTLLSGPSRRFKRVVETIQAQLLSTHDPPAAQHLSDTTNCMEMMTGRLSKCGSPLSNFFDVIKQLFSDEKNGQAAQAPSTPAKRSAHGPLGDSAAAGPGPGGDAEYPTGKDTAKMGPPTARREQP

[17] = target: T6, Serine/threonine-protein kinase BRSK2 (Homo sapiens); settings: at 1 µM
[18] = target: Calcium/calmodulin-dependent protein kinase type 1D (Homo sapiens) (UniProt Q8IU85); settings: at 0.1 µM
Calcium/calmodulin-dependent protein kinase type 1D (Homo sapiens), sequence (Q8IU85 whole entry, looked up): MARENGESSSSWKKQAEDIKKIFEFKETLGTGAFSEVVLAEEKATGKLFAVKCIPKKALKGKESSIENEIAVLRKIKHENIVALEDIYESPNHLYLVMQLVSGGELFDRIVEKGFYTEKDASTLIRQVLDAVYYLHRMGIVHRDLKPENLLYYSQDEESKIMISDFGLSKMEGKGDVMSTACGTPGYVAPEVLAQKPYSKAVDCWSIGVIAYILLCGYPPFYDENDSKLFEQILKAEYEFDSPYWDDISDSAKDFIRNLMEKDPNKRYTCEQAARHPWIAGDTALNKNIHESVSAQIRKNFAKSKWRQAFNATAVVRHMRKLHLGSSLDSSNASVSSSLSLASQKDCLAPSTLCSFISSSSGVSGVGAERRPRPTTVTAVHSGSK

[19] = target: Calcium/calmodulin-dependent protein kinase type 1D (Homo sapiens) (UniProt Q8IU85); settings: at 1 µM
[20] = target: Calcium/calmodulin-dependent protein kinase type II subunit alpha (Homo sapiens) (UniProt Q9UQM7); settings: at 0.1 µM;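 also: reported values are averages (mean inhibition of CAMK2A)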
Calcium/calmodulin-dependent protein kinase type II subunit alpha (Homo sapiens), sequence (Q9UQM7 whole entry): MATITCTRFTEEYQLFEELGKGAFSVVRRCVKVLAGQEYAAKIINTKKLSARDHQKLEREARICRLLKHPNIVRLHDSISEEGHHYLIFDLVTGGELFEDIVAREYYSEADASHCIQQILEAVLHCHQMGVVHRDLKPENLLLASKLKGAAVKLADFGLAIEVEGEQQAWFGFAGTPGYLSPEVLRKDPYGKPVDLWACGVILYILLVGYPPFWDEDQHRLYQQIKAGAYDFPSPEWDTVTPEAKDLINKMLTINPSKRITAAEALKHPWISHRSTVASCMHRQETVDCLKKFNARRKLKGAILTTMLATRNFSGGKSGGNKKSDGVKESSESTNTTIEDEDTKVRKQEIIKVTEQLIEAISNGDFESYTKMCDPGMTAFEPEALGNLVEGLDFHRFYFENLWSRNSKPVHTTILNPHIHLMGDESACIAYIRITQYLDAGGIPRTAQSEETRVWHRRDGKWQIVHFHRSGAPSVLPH

Ribosomal protein S6 kinase alpha-6 (Homo sapiens), sequence (Q9UK32 whole entry): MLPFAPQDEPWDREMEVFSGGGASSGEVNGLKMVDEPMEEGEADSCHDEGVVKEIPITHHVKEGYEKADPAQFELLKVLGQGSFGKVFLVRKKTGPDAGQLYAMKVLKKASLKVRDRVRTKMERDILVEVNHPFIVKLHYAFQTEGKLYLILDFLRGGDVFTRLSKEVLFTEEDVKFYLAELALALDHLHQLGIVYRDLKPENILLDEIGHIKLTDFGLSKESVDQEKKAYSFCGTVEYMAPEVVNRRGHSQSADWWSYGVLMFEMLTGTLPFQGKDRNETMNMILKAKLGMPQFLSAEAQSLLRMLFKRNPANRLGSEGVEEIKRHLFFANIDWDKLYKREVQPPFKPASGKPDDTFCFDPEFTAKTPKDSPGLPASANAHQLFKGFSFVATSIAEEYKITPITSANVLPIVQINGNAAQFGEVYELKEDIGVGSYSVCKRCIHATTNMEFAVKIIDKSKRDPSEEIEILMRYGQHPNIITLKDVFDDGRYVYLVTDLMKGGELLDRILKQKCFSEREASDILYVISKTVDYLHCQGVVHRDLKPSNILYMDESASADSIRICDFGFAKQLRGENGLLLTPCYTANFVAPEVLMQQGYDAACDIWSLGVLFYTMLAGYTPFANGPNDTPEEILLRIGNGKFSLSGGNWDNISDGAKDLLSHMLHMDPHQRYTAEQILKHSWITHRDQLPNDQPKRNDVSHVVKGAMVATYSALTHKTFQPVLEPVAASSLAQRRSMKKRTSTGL

| Structure (SMILES) | inhibition [1] [%] | inhibition [2] [%] | inhibition [3] [%] | inhibition [4] [%] | inhibition [5] [%] | inhibition [6] [%] | inhibition [7] [%] | inhibition [8] [%] | inhibition [9] [%] | inhibition [10] [%] | inhibition [11] [%] | inhibition [12] [%] | inhibition [13] [%] | inhibition [14] [%] | inhibition [15] [%] | inhibition [16] [%] | inhibition [17] [%] | inhibition [18] [%] | inhibition [19] [%] | inhibition [20] [%] |
| --- | --- | --- | --- | --- | --- | --- | --- | --- | --- | --- | --- | --- | --- | --- | --- | --- | --- | --- | --- | --- |
| O=C(Nc1n[nH]c2cc(-c3ccc(F)cc3)ccc12)C1CC1 | 4.8 | 2.59 | 3.89 | 3.3 | 6.36 | 3.83 | 8.97 | 1.21 | 4.56 | 3.71 | 6.01 | 0.71 | 2.52 | 4.68 | 26.2 | 6.41 | 33.5 | 0.43 | 1.06 | 0.76 |
| Fc1ccc(-c2nn3ncccc3c2-c2ccnc(Nc3ccc4c(c3)OCCO4)n2)cc1 | 5.49 | 3.85 | 3.42 | 0.17 | 0.65 | 4.45 | 0.8 | 3 | 1.48 | 3.53 | 4.39 | -3.69 | -0.79 | 0.48 | -0.53 | 0.21 | -0.44 | -0.07 | 8.91 | 3.81 |
| c1cc(-c2cnn3nc(N4CCOCC4)ccc23)nc(NC2CC2)n1 | 10.5 | 2.27 | 3.4 | 9.24 | 9.02 | 4.38 | 2.23 | 4.11 | 6.88 | -0.07 | 7.62 | 5.42 | 25.6 | 2.4 | 6.62 | 3.67 | 7.84 | 1.69 | 2.68 | 4.7 |
| COc1ccc(-c2cc(-c3c[nH]nc3-c3ccccn3)ccn2)cc1 | 1.8 | 2.87 | 7.39 | 5.02 | 5.93 | 4.82 | 6.74 | 4.71 | 6.63 | 0.83 | 3.44 | -7.35 | 2.48 | -0.01 | 2.6 | 2.08 | 3.41 | 0.05 | -1.05 | 4.66 |
| CNC(=O)c1cc(-c2ccc(F)cc2)cc(-c2ccc(S(=O)(=O)N3CCCC3)cc2)c1N | 1.28 | 2.26 | 1.89 | 2.87 | 0.33 | 2.62 | 3.57 | 1.77 | 2.03 | 6.28 | 2.93 | 1.2 | 1.2 | 1.39 | -2.02 | 0.91 | 2.02 | -0.49 | 1.09 | 0.94 |
| CCOc1ccc2c(-c3ccnc(Nc4cccc(C(F)(F)F)c4)n3)cnn2n1 | -0.99 | 1.25 | 0.13 | 2.25 | 0.87 | 0.95 | 2.4 | 2.48 | 2.09 | 0.22 | 2.74 | 2.71 | 7.44 | 1.14 | 4.56 | 3.01 | 2.66 | 1 | 1.1 | 0.19 |
| CNC(=O)c1cccc(C#Cc2cncnc2Nc2ccc(OCc3cccc(F)c3)c(Cl)c2)c1 | 0.05 | 1.16 | 0.62 | -0.28 | 0.71 | 0.18 | 1.41 | 0.65 | 2.17 | -3.97 | 1.89 | 0.54 | 8.68 | -0.7 | 2.56 | 1.59 | 4.03 | -1.04 | -0.89 | 1.34 |
